Results published in the supplement of paper PMC6555819.

Legend:
Experiment in all cases: PBM binding z-score (relative to random genomic background probes); higher = stronger binding; sequences stand for … in GC…GCGATTGACAGCGTAGAATGAAGG
[1] = system: PPARg:RXRa DBDmut IVT, anti-RXR (DBD mutation: RXRa K156A/R161A, NR concentration 270 nM, RXRa partner concentration 90 nM)
Procedure, shortened: (§1)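 Probes were double-stranded and carried 34-nt variable regions with direct-repeat seeds, single-nucleotide variants, half-site ablations and random human genomic background sequences, printed on custom Agilent 4×180K protein-binding microarrays. Arrays were incubated 1 h with ligand-free nuclear receptor dimers in PBS pH 7.4, 2% milk, 0.02% Triton X-100, 1 mM DTT, 0.2 mg/mL BSA and 0.4 mg/ml salmon testes DNA. Antibodies against each partner (one per run) detected binding, and scanned fluorescence was regression-normalized. Binding z-scores use the random background probes as reference.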

[2] = system: PPARg:RXRa IVT, anti-PPARg (NR concentration 270 nM, RXRa partner concentration 90 nM)
Procedure, shortened: as §1

[3] = system: PPARg DBDmut:RXRa IVT, anti-PPARg (DBD mutation: PPARg1 K132A/R137A, NR concentration 270 nM, RXRa partner concentration 90 nM)
Procedure, shortened: as §1

[4] = system: PPARg DBDmut IVT, anti-PPARg (DBD mutation: PPARg1 K132A/R137A, NR concentration 270 nM)
Procedure, shortened: as §1

[5] = system: PPARg homodimer (NR concentration 180 nM)
Procedure, shortened: as §1

[6] = system: PXR:RXRa (NR concentration 270 nM, RXRa partner concentration 90 nM)
Procedure, shortened: as §1

[7] = system: PXR homodimer (NR concentration 270 nM)
Procedure, shortened: as §1

[8] = system: RARa:RXR (NR concentration 270 nM, RXRa partner concentration 90 nM)
Procedure, shortened: as §1

[9] = system: RARa homodimer (NR concentration 270 nM)
Procedure, shortened: as §1

[10] = system: RARb:RXRa (NR concentration 270 nM, RXRa partner concentration 90 nM)
Procedure, shortened: as §1

Sequence | PBM binding z-score [1] | PBM binding z-score [2] | PBM binding z-score [3] | PBM binding z-score [4] | PBM binding z-score [5] | PBM binding z-score [6] | PBM binding z-score [7] | PBM binding z-score [8] | PBM binding z-score [9] | PBM binding z-score [10]
CGGCCAAGGTCAGCAGGTCAGTGAAAGCGACGTG | 3.06 | 3.74 | -0.746 | -1.2 | 2.33 | 3.48 | 0.241 | 4.37 | 0.145 | 5.34
CCAAACAGGTGAAAGGTAACTCAGTCTGGTACGC | 3.27 | 4.15 | 0.615 | 0.037 | 1.17 | 1.01 | 0.17 | 2.3 | 1.21 | 1.21
CAAACTAGGTCAAAGATCAAAGTCGAGCCAACCA | 8.07 | 8.58 | 1.49 | 0.885 | 1.76 | 2.81 | 0.46 | 4.42 | 0.53 | 3.99
AGAAAGAGGTTACCAAAGATCAGGGAAACGCTTG | 1.97 | 1.94 | 0.516 | 0.104 | 0.75 | 1.82 | -0.238 | 2.63 | 0.245 | 2.62
CGAACTAGGCCATTGACAGGACAGTGAATAGTAA | 6.87 | 5.51 | 1.09 | 0.545 | 0.245 | -0.291 | 0.0591 | -0.304 | -0.0299 | 0.565
GCTGCTAGGTCAACTGATGGTCAGCGAAAGCTCG | 4.56 | 4.1 | 0.329 | -0.0247 | 1.64 | 1.7 | -0.425 | 2.98 | 0.244 | 4.37
ATGTCTAGGTAAAAGTTCAGTGAATCCCGAGGAT | 1.33 | 3.13 | 0.931 | 0.765 | 1.17 | 1.87 | 1.49 | 1.77 | 0.698 | 2.39
CCTCGGAGGACAACAGCAGGTCAGAGCTGCCAGA | 0.0913 | -0.0313 | -0.897 | -1.32 | 0.749 | 0.458 | -0.253 | 0.722 | 0.0209 | 2.04
TAGCCTAGGTCATTCAGTGGCCAGTATAGAAAGC | 1.37 | 2.7 | 0.204 | -0.521 | 1.28 | 1.66 | -0.355 | 2.22 | -0.566 | 3.65
ATCTCTAGGTAAAGATAGATCAGTGAATGCAAAT | 1.89 | 1.61 | 0.429 | 1.24 | -0.283 | -0.396 | 0.0363 | -0.0575 | 1.14 | -0.27
CATACAGGGTCACCTAGGCCAGAGTAGGGACGGC | 1.55 | 4.32 | 1.86 | 1.64 | 1.65 | 3.56 | 0.395 | 4.49 | 0.259 | 4.41
ACTAGCAGGCCCAGTTTGGGTCACTCAAACAAAG | -0.917 | 0.48 | -1.4 | -0.708 | -0.457 | 0.133 | -0.753 | 0.833 | -0.613 | 0.828
TCGTATAGGTAAATGCTAGGTGAAAGTCCGATCT | 2.09 | 1.21 | 0.00787 | 0.782 | 0.833 | 0.373 | -0.198 | 0.889 | 0.867 | 0.432
GCTTGTAGATCAGGGTTAAGAAAGACTAAGCTAA | 0.93 | 0.657 | -0.0573 | -0.809 | 0.18 | 0.366 | -0.121 | 0.69 | -0.311 | 0.352
CATACAGGGTCAGCGAGGCCAGAGTAGGGACGGC | 0.932 | 2.99 | 0.657 | 0.403 | 1.75 | 3.02 | 0.862 | 3.03 | 0.389 | 4.24
AGAATGAGGTTATGAAGATCAGGGAATTGCGGTC | 3.44 | 2.45 | 0.386 | -0.347 | 0.625 | 1.18 | 0.111 | 1.87 | 0.262 | 1.7
AGAATCAGGTTATACGTAGATCAGGGAAGAAAGT | 3.66 | 2.1 | 1.47 | 0.861 | 0.756 | 0.61 | 0.471 | 0.799 | 0.86 | 0.961
CCTACTGGGACAAAAAGGTCATTGATGCCGATAA | 4 | 4.26 | 0.444 | -0.273 | 3.86 | 4.85 | 4.14 | 5.36 | 1.97 | 3.94
TCTAGTTGGTCAAAGGTCACACCCTCGAAATGCG | 3.68 | 6.43 | 1.66 | 0.719 | 6.91 | 6.04 | 2.22 | 7.62 | 4.33 | 5.02
GCAGACAGGTGAAACGCAGGTGACTCAGGGTGGC | 0.661 | 1.27 | -0.57 | -0.659 | -0.182 | 0.074 | -0.467 | 0.675 | -0.193 | 1.01
CCTAGTTGTTCAAGGTCACACACGCTATAGGTAC | 1.86 | 2.8 | 2.46 | 1.22 | 4.99 | 4.73 | 3.83 | 5 | 4.94 | 4.12
CAAACTAGGTCACGAAAGGTCATAGTCGAATGAC | 8.9 | 9.17 | 2.98 | 2.98 | 6.62 | 6.74 | 2.77 | 7.32 | 3.5 | 5.58
TCTTGTAGATCAACAGGAGGTTAAGAACGATCGA | 1.71 | 0.594 | 0.843 | 0.593 | 0.264 | 0.722 | -0.175 | 0.889 | 0.0224 | 0.446
